# Compound activity as filed in PubChem.
# This is a sample that favours compounds with a hit; in the whole collection about 3.8% have one here.
# HepG2 tox = qHTS for Inhibitors of TGF-b: Cytotox Counterscreen. HepG2 CAGA-GFP viability, ATP luminescence, 18 h. Potency, µM (top dose mostly 46.1 µM), for inactives: at the top dose activity change, negative = cytotoxicity, hits mostly cytotoxic. actives 0.76% (n = 410,000). AID 588856, 2011
#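 HepG2 CAGA-GFP cells (1000/well, DMEM with 1% FBS) received compound, then TGF-beta at 500 pg/mL final, and were incubated 18 hours at 37 degrees C. Viability was read by CellTiter-Glo luminescence. Media-only wells were set as complete cell-killing and DMSO as no toxicity.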
# HT1080-NT tox = qHTS for induction of synthetic lethality in tumor cells producing 2HG: qHTS for the HT-1080-NT fibrosarcoma cell line | HT-1080-NT fibrosarcoma viability, CellTiter-Glo ATP luminescence, 48 h | Potency, µM (doses to about 46.1 µM), for inactives: at the highest dose activity, negative = less viability, actives largely listed as cytotoxic | actives 1.6% (n = 360,000);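 further: NT is the 2HG producing partner of a matched IDH1 knockdown line; 0% = DMSO-treated cells and -100% = media-only wells without cells; nearly all actives have a fitted effect of over 55% in size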
#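 Luminescent CellTiter-Glo readout after 48 hours of compound exposure at 37 degrees C defined viability of HT-1080-NT cells. Activity was normalized to DMSO wells and cell-free media wells; concentration-response curves were fitted and assigned curve classes.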
# ATXN viability = Viability Counterscreen for Primary qHTS for Inhibitors of ATXN expression; S2 cells (HEK-293 line with an ATXN2-luciferase reporter) viability, CellTiter-Fluor protease fluorescence, 24 h; Potency, µM (doses to about 56.7 µM), hits mostly cytotoxic; actives 0.49% (n = 400,000); further: nearly all actives have a fitted effect of over 40% in size
# TGFb SMAD3 inh = qHTS for Inhibitors of TGF-b; HepG2 CAGA-GFP TGF-b/SMAD3 reporter, GFP fluorescence, 18 h; TGF-beta stimulated, 500 pg/mL final; Potency, µM (doses to about 46.1 µM), for inactives: top-dose activity, negative = inhibition, usual class: inhibitors; actives 1.2% (n = 410,000); further: on the % scale 0 is the no-effect control and ±100 the full control effect; nearly all actives have a fitted effect of over 65% in size
#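 Inhibition was scored as loss of TGF-beta-induced (500 pg/mL final, 18 hours, 37 degrees C) GFP in HEPG2 cells carrying a CAGA-GFP reporter, in DMEM with 1% FBS. Well GFP was summed per cell; Activity was normalised to unstimulated and stimulated DMSO wells, then concentration-response fitting.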
# HT1080 IDH1KD tx = qHTS for induction of synthetic lethality in tumor cells producing 2HG: qHTS for the HT-1080-IDH1KD cell line | actives 2% (n = 360,000) | AID 686971, 2013 | Potency, µM (series often up to 46.1 µM), inactives show at the highest dose activity, negative = toxicity, most hits filed as cytotoxic | HT-1080 IDH1 knockdown viability, ATP luminescence, 48 h;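 further: 0% = DMSO wells and -100% = cell-free medium wells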
#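 Knockdown cells (IDH1KD HT-1080) received compounds 2 h after plating at 750 cells/well and were kept 48 h at 37 °C in 5% FBS RPMI. A CellTiter-Glo luminescence read gave % activity for curve fitting.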
# ATXN2 expr inh = Primary qHTS for Inhibitors of ATXN expression; HEK-293 ATXN2-luciferase reporter, luminescence, 24 h; Potency, µM (top dose mostly 57 µM), without a hit: at the top dose activity change, negative = inhibition, most hits filed as inhibitors; actives 0.72% (n = 360,000); AID 1745845, 2022; further: on the % scale 0 is the no-effect control and ±100 the full control effect; nearly all actives have a fitted effect of over 55% in size
#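 ATXN2-luciferase reporter cells (luciferase flanked by upstream and downstream ATXN2 gene portions) were treated 24 h at 37 °C with compounds at up to 57 uM. SteadyGlo luminescence gave expression; GF-AFC fluorescence gave viability.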
# * hit, by the source's call; i = inactive; ? = inconclusive; . = not tested or not shown; ! = a repeat was not active. The call rests on the fitted dose curve; in most records, active means well fitted curve in the direction sought with a large enough effect; inconclusive means small, poorly fitted or top-dose-only effect, or another doubt; inactive means no such curve, though single readings can be large; an effect the other way counts as inactive or inconclusive. Potency means the concentration at half of the fitted maximal effect.
SMILES,HepG2 tox,HT1080-NT tox,ATXN viability,TGFb SMAD3 inh,HT1080 IDH1KD tx,ATXN2 expr inh
CN(Cc1ccco1)C(=O)c1ccc2c(c1)N(Cc1ccccc1F)C(=O)c1ccccc1S2,-14%,.,.,-26%,.,.
COc1ccc(CCCNC(=O)C2Cc3c(-c4ccc5c(c4)OCO5)ccnc3O2)cc1 (configuration not stated),-37%,9.2µM*,i,-5%,5.8µM*,-8%
COc1cc(-c2coc3c(C(=O)NCc4ccc(C(F)(F)F)cc4)cccc23)ccc1O,-29%,?,?,?,26µM*,?
CN(C)CCCN(C(=O)c1ccc2c(c1)CCCC2)c1nc2ccc(F)cc2s1,-117%,-21%,i,?,-29%,1%
c1ccc(-c2ccc(-c3csc4ncnc(Sc5nnnn5-c5ccccc5)c34)cc2)cc1,-11%,.,.,?,.,.
Cc1ccc(OCCNC(=O)C(=O)NCc2ccco2)cc1,8%,?,i,2%,4.1µM*,-36%
CCC(C)Nc1nc(Cl)nc(N(C#N)CN2C(=O)c3ccccc3S2(=O)=O)n1 (configuration not stated),-37%,-20%,i,?,-23%,-7%
CN(C)c1ccc(/C=C2/CCc3ccccc32)cc1,-51%,.,.,16µM*,.,.
CCc1cccc2c(C(=O)CN3C(=O)NC(C)(c4cccc5ccccc45)C3=O)c[nH]c12 (configuration not stated),-28%,?,?,?,15µM*,-34%
O=C(Oc1c(CN2CCOCC2)cc(Cl)c2cccnc12)c1ccc(F)cc1,-39%,?,?,?,?,?
Cc1[nH]c(=O)[nH]c(=O)c1S(=O)(=O)Nc1cccc(Cl)c1C,1%,.,i,1%,.,14%
CN(C)c1ccc(C(C[N+](=O)[O-])c2c(N)n(C)c(=O)n(C)c2=O)c(F)c1C#N (configuration not stated),11µM*,?,.,?,?,.
C/C=C1\COC(C(=O)NCCCN2CCCC2=O)(C(F)(F)F)C=C1C=C(C)C (configuration not stated),11µM*!,1%,i,?,9%,8%
CN(C1CCCCC1)S(=O)(=O)c1ccc2c(c1)c(=O)c(C(=O)NCc1ccccc1Cl)cn2C,18%,.,i,-11%,.,5%
COc1ccc(NC(C)C(=O)N/N=C/c2ccc([N+](=O)[O-])s2)cc1 (configuration not stated),18µM*,-21%,?,13µM*,-4%,?
O=C(CSc1ncnc2sc3c(c12)CCCCC3)NCc1ccco1,-2%,?,i,?,16µM*,3%
Cn1c(SCC2CCCO2)nnc1C1CCN(Cc2ccccc2O)CC1 (configuration not stated),.,.,i,.,.,.
O=c1c(Cl)c(NCCCO)cnn1-c1nc2ccccc2[nH]1,-55%,13µM*,?,0%,13µM*,?
CCCCc1ccc(NC(=O)COc2cccc3c(=O)n(C)ccc23)cc1,-51%,.,?,8.9µM*,.,?
CCCCN(CCC(=O)O)c1ccc(/C=C/c2ccnc3ccccc23)cc1,5.6µM*,.,.,?,.,.
O=C(NCc1cccnc1)/C(=C/c1ccc(-c2cccc(C(F)(F)F)c2)o1)NC(=O)c1ccccc1,-11%,-15%,i,?,-28%,-10%
COc1ccc(-n2c(SCC(=O)NCc3ccccc3)nc3n[nH]c(C)c3c2=N)cc1,-21%,.,.,-13%,.,.
COC(C(=O)C(O)C(C)O)C1Cc2cc3cc(OC4CC(OC5CC(O)C(O)C(C)O5)C(O)C(C)O4)c(C)c(O)c3c(O)c2C(=O)C1OC1CC(OC2CC(OC3CC(C)(O)C(O)C(C)O3)C(O)C(C)O2)C(O)C(C)O1 (configuration not stated),23%,.,.,0.63µM*,.,.
COc1ccccc1CNc1nc(Nc2ccc(C)cc2C)c2sccc2n1,-49%,21µM*,?,?,23µM*,?
O=C1OC(c2ccc(O)cc2)(c2ccccc2O)c2ccccc21 (configuration not stated),-7%,-3%,i,-27%,-7%,-9%
SMILES,HepG2 tox,HT1080-NT tox,ATXN viability,TGFb SMAD3 inh,HT1080 IDH1KD tx,ATXN2 expr inh
CCOC(=O)c1sc(N(Cc2ccccc2)C(=O)COC(=O)c2ccc(O)cc2)nc1C,-97%,-19%,i,13µM*,-21%,?
COc1ccc(CCN(C(=O)C(F)(F)F)C(C(=O)NC2CCCC2)c2cccs2)cc1 (configuration not stated),-12%,8.9µM*,i,?,?,-23%
O=C(/C=C/c1ccco1)NC(=S)Nc1cccc([N+](=O)[O-])c1,5%,21µM*,i,-3%,13µM*,-31%
Cc1ccc2nc(Cl)c3nnnn3c2c1,6.3µM*,0%,?,?,13µM*,?
Cc1ccc(-c2nc3c4ccccc4n(CC(=O)N4CCN(c5ccccc5F)CC4)c(=O)n3n2)cc1,1%,.,i,0%,.,10%
C[C@H](CO)N1C[C@H](C)[C@@H](CN(C)C(=O)Nc2ccccc2)Oc2cc(Br)ccc2S1(=O)=O,-14%,-9%,i,15%,-9%,-10%
CC1CCc2nc(NC(=O)c3ccco3)sc2C1 (configuration not stated),-40%,-14%,i,-2%,-15%,11µM*
CC[n+]1c(/C=C(\C)OC)sc2ccccc21,1%,20%,i,-1%,11%,-10%
Cc1ccc(NC(=O)Cn2c(O)c(N=NC(=O)c3ccncc3)c3ccccc32)cc1,-3%,14%,?,-1%,13%,-18%
O=C(Cn1cccc1C(=O)c1ccccc1)NCCCN1CCOCC1,-14%,21%,i,2%,21%,0%
Cc1cccc(C(=O)NCC2Cc3cc(F)cc(-c4cnccn4)c3O2)n1 (configuration not stated),.,.,i,.,.,.
CCc1ccc(CCC(=O)Nc2sc3c(c2C#N)CCCC3)o1,-1%,4µM*,?,-35%,4.5µM*,1%
O=C(c1cc([N+](=O)[O-])ccc1Cl)N1CCN(Cc2ccccc2)CC1,14µM*,1%,i,-5%,-4%,-17%
CC(C)c1ccc(Cn2ccc3c4c(N)nc(NC5CC5)nc4ccc32)cc1,.,.,.,.,.,24µM*
O=C(CNCCC1=CCCCC1)Nc1ccc(N2CCCCCC2)cc1,-108%,?,.,16µM*,?,?
O=C(c1ccc2c(=O)n(-c3ccccc3)c(=O)[nH]c2c1)N1CCN(Cc2cccs2)CC1,9%,.,.,28%,.,.
Cc1cn2c(=O)cc(COC(=O)COc3ccc(C)c(C)c3)nc2s1,4%,.,i,-3%,.,6%
CCOC(=O)c1[nH]c(C)c(CCC(=O)NCc2ccc(OC(C)C)cc2)c1C,-10%,.,i,-4%,.,-10%
COc1cc2c(=O)c(S(=O)(=O)c3ccccc3)cn(CC(=O)Nc3ccccc3C)c2cc1OC,-27%,.,i,-26%,.,-19%
Cc1ccc2nc(Cl)c3cc(C(=O)NCCCN4CCC(C)CC4)sc3c2c1,2%,.,.,-6%,.,.
CCCCCCSc1cc(-c2nc3ccc(Cl)cn3c2NCCCC)ccc1OC,-1%,4%,i,9%,14%,6%
